# According to the supplement of paper PMC13094657:
# ± gives the standard deviation of the averaged measurements.
# What was measured:
# MDA-MB-231 [1] = test: cell viability relative to vehicle unstimulated control (fraction); higher = more viable cells; details: pre-treatment time: 18 h then 24 h IFNg/TNF
# MDA-MB-231 [2] = test: kynurenine production, fold change vs DMSO IFNg/TNF control; higher = more kynurenine produced (less inhibition); details: pre-treatment time: 18 h then 24 h IFNg/TNF
# Method in brief: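 After trichloroacetic acid and p-dimethylaminobenzaldehyde treatment, supernatants were read at 492 nm, with 0–100 μM standards. These came from MDA-MB-231 cells (7 × 10^4/well, 96-well plates) pre-treated 18 h with natural products in 0.1% DMSO and then exposed 24 h to IFNγ (1 U/ml) and TNF (6.25 ng/ml) at 37°C. Values for kynurenine production are fold changes over same-plate cytokine-stimulated vehicle wells, averaged over duplicate plates in the first screening round.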
# 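For cell viability relative to vehicle unstimulated control in this document: viability of the cells left after supernatant collection, read with Deep Blue dye added for 4 h, as absorbance at 570 nm minus 600 nm.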
smiles,measurement,setting,value
C[C@@H]1CC[C@@]2(OC1)O[C@H]1C[C@H]3[C@@H]4CC=C5C[C@@H](O[C@@H]6O[C@H](CO)[C@@H](O)[C@H](O[C@@H]7O[C@H](CO)[C@@H](O)[C@H](O)[C@H]7O)[C@H]6O[C@@H]6O[C@@H](C)[C@H](O)[C@@H](O)[C@H]6O)CC[C@]5(C)[C@H]4CC[C@]3(C)[C@H]1[C@@H]2C [Gracillin] (compound dose: 10 uM),cell viability,MDA-MB-231 [1],0.0777 ± 0.08
same,kynurenine production,MDA-MB-231 [2],0.202 ± 0.016
CC(C)c1cccc(=O)c(O)c1 [Hinokitiol] (compound dose: 10 uM),cell viability,MDA-MB-231 [1],0.9746 ± 0.0011
same,kynurenine production,MDA-MB-231 [2],0.423 ± 0.025
CC1(C)CC[C@]2(C)CC[C@]3(C)C(=CC[C@@H]4[C@@]5(C)CC[C@@H](O)[C@](C)(C(=O)O)[C@@H]5CC[C@]43C)[C@@H]2C1 [alpha-Boswellic acid] (compound dose: 10 uM),cell viability,MDA-MB-231 [1],0.953 ± 0.011
same,kynurenine production,MDA-MB-231 [2],0.911 ± 0.028
C[C@@H]1O[C@@H](O[C@H]2[C@H](OC(=O)[C@]34CCC(C)(C)C[C@H]3C3=CC[C@@H]5[C@@]6(C)C[C@H](O)[C@H](O[C@@H]7O[C@H](CO)[C@@H](O)[C@H](O)[C@H]7O)[C@@](C)(CO)[C@@H]6CC[C@@]5(C)[C@]3(C)C[C@H]4O)OC[C@H](O)[C@@H]2O)[C@H](O)[C@H](O)[C@H]1O[C@@H]1OC[C@@H](O)[C@H](O[C@@H]2OC[C@](O)(CO)[C@H]2O)[C@H]1O [Polygalacin D] (compound dose: 10 uM),cell viability,MDA-MB-231 [1],0.821 ± 0.05
same,kynurenine production,MDA-MB-231 [2],0.382 ± 0.056
C=C1C(=O)[C@@]23[C@H](O)C[C@@H]4C(C)(C)C(=O)CC[C@@]4(C)[C@@H]2CC[C@@H]1[C@H]3O [Glaucocalyxin A] (compound dose: 10 uM),cell viability,MDA-MB-231 [1],0.832 ± 0.078
same,kynurenine production,MDA-MB-231 [2],0.109 ± 0.029
COC(=O)C1=CC[C@@]23CC[C@@H]([C@@](C)(/C=C/C=C(\C)C(=O)O)OC2=O)[C@@]3(O)CC1 [Pseudolaric Acid C] (compound dose: 10 uM),cell viability,MDA-MB-231 [1],0.927 ± 0.094
same,kynurenine production,MDA-MB-231 [2],1.23 ± 0.051
C[C@@H]1O[C@@H](O[C@H]2[C@H](O[C@H]3[C@H](O[C@H]4CC[C@]5(C)[C@H]6CC=C7[C@@H]8CC(C)(C)CC[C@]8(C(=O)O)CC[C@@]7(C)[C@]6(C)CC[C@H]5C4(C)C)OC[C@H](O)[C@@H]3O)O[C@H](CO)[C@@H](O)[C@@H]2O)[C@H](O)[C@H](O)[C@H]1O [Raddeanin A] (compound dose: 10 uM),cell viability,MDA-MB-231 [1],0.0234 ± 0.033
same,kynurenine production,MDA-MB-231 [2],0.116 ± 0.011
CC(C)=CCC[C@@H](C)CC=O [Citronellal] (compound dose: 10 uM),cell viability,MDA-MB-231 [1],1.067 ± 0.0084
same,kynurenine production,MDA-MB-231 [2],1.22 ± 0.043
CC1(C)CC[C@]2(C(=O)O)CC[C@]3(C)C(=CC[C@@H]4[C@@]5(C)C[C@@H](O)[C@H](O)C(C)(C)[C@@H]5CC[C@]43C)[C@@H]2C1 [Maslinic acid] (compound dose: 10 uM),cell viability,MDA-MB-231 [1],0.962 ± 0.032
same,kynurenine production,MDA-MB-231 [2],0.876 ± 0.12
CC(C)=CCC[C@](C)(O[C@@H]1O[C@H](CO[C@@H]2OC[C@@H](O)[C@H](O)[C@H]2O)[C@@H](O)[C@H](O)[C@H]1O)[C@H]1CC[C@]2(C)[C@@H]1[C@H](O)C[C@@H]1[C@@]3(C)CC[C@H](O[C@@H]4O[C@H](CO)[C@@H](O)[C@H](O)[C@H]4O[C@@H]4O[C@H](CO)[C@@H](O)[C@H](O)[C@H]4O)C(C)(C)[C@@H]3CC[C@]12C [Ginsenoside Rb3] (compound dose: 10 uM),cell viability,MDA-MB-231 [1],1.01 ± 0.015
same,kynurenine production,MDA-MB-231 [2],0.73 ± 0.19
C=C(C)[C@@H]1CC[C@]2(CO)CC[C@]3(C)[C@H](CC[C@@H]4[C@@]5(C)CC[C@H](O)C(C)(C)[C@@H]5CC[C@]43C)[C@@H]12 [Betulin] (compound dose: 2 uM),cell viability,MDA-MB-231 [1],0.842 ± 0.04
same,kynurenine production,MDA-MB-231 [2],0.826 ± 0.13
C/C1=C/CC[C@H](C)C(=O)C[C@@H](C(C)C)C(=O)C1 [Curdione] (compound dose: 10 uM),cell viability,MDA-MB-231 [1],0.926 ± 0.015
same,kynurenine production,MDA-MB-231 [2],1.02 ± 0.059
CC1(C)CC[C@]2(C(=O)O)CC[C@]3(C)C(=CC[C@@H]4[C@@]5(C)CC[C@H](O)C(C)(C)[C@@H]5CC[C@]43C)[C@@H]2C1 [Oleanolic Acid] (compound dose: 10 uM),cell viability,MDA-MB-231 [1],0.984 ± 0.035
same,kynurenine production,MDA-MB-231 [2],0.778 ± 0.07
OC[C@H]1O[C@@H](O[C@@H]2OC=C[C@H]3[C@H](O)[C@@H]4O[C@]4(CO)[C@@H]23)[C@H](O)[C@@H](O)[C@@H]1O [Catalpol] (compound dose: 10 uM),cell viability,MDA-MB-231 [1],0.896 ± 0.28
same,kynurenine production,MDA-MB-231 [2],0.704 ± 0.58
C=C1CC/C=C(\C)CC[C@@H]2[C@@H]1CC2(C)C [β-Caryophyllene] (compound dose: 10 uM),cell viability,MDA-MB-231 [1],0.9919 ± 0.0069
same,kynurenine production,MDA-MB-231 [2],0.844 ± 0.19
